# In PubChem BioAssay AID1159580 (chemical genetic matrix, 2015):
# Values joined by “and” are separate entries in the source; they are usually repeats but may differ in a detail not shown here. Equal values may be shown once. Hit rate of the full screen: of about 5,500 compounds, about 2,000 (36%) were called active. Not shown: some 18% with an inconclusive outcome. The list shows a part of the results. Unmarked numbers belong to inactive results. Rule as the data show it: active = normalized growth mostly below about 0.91 (no sharp cut-off); inconclusive = no clear call, values can overlap the other calls; inactive = mostly above about 0.92.
# Test: chemical genetic growth profiling, strain panel (AID 1159580);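 also: tested at 20 µM; growth read once vehicle control cultures reached saturation at 30 °C; 1 = growth at the plate median or of vehicle wells; lower values mean less growth of the strain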
# Conditions: S. cerevisiae deletion strains, growth OD
smiles,measurement,setting,value
Nc1c2ccccc2nc2ccccc12,normalized growth,"locus YAL013W, strain DEP1, stronger effect = lower value",0.734 (active)
same,normalized growth,"locus YAL021C, strain ccr4, stronger effect = lower value",0.568 (active)
same,normalized growth,"locus YAL026C, strain drs2, stronger effect = lower value",0.675 (active)
same,normalized growth,"locus YAL030W, strain snc1, stronger effect = lower value",0.566 (active)
same,normalized growth,"locus YBL061C, strain skt5, stronger effect = lower value",0.754 (active)
same,normalized growth,"locus YBR009C, strain hhf1, stronger effect = lower value",0.378 (active)
same,normalized growth,"locus YBR021W, strain FUR4, stronger effect = lower value",1.02
same,normalized growth,"locus YBR023C, strain chs3, stronger effect = lower value",0.759 (active)
same,normalized growth,"locus YBR171W, strain sec66, stronger effect = lower value",1.09
same,normalized growth,"locus YBR229C, strain ROT2, stronger effect = lower value",1.01
same,normalized growth,"locus YBR231C, strain swc5, stronger effect = lower value",0.61 (active)
same,normalized growth,"locus YBR279W, strain paf1, stronger effect = lower value",0.55 (active)
same,normalized growth,"locus YCL011C, strain gbp2, stronger effect = lower value",0.526 (active)
same,normalized growth,"locus YCL016C, strain dcc1, stronger effect = lower value",0.453 (active)
same,normalized growth,"locus YCL029C, strain bik1, stronger effect = lower value",0.412 (active)
same,normalized growth,"locus YCL061C, strain MRC1, stronger effect = lower value",0.801 (active)
same,normalized growth,"locus YCL069W, strain vba3, stronger effect = lower value",0.732 (active)
same,normalized growth,"locus YCR088W, strain abp1, stronger effect = lower value",0.737 (active)
same,normalized growth,"locus YDL005C, strain med2, stronger effect = lower value",0.781 (active)
same,normalized growth,"locus YDL035C, strain GPR1, stronger effect = lower value",0.478 (active)
same,normalized growth,"locus YDL040C, strain nat1, stronger effect = lower value",0.838 (active)
same,normalized growth,"locus YDL074C, strain BRE1, stronger effect = lower value",0.484 (active)
same,normalized growth,"locus YDL101C, strain DUN1, stronger effect = lower value",0.782 (active)
same,normalized growth,"locus YDL134C, strain PPH21, stronger effect = lower value",0.729 (active)
same,normalized growth,"locus YDL185W, strain tfp1, stronger effect = lower value",1
same,normalized growth,"locus YDL192W, strain arf1, stronger effect = lower value",0.622 (active)
same,normalized growth,"locus YDR001C, strain nth1, stronger effect = lower value",0.89 (active)
same,normalized growth,"locus YDR069C, strain doa4, stronger effect = lower value",0.5 (active)
same,normalized growth,"locus YDR101C, strain arx1, stronger effect = lower value",0.483 (active)
same,normalized growth,"locus YDR137W, strain rgp1, stronger effect = lower value",0.983
same,normalized growth,"locus YDR150W, strain NUM1, stronger effect = lower value",0.838 (active)
same,normalized growth,"locus YDR159W, strain sac3, stronger effect = lower value",0.875
same,normalized growth,"locus YDR162C, strain NBP2, stronger effect = lower value",0.698 (active)
same,normalized growth,"locus YDR195W, strain ref2",1.23 [resistant] (active)
same,normalized growth,"locus YDR297W, strain sur2, stronger effect = lower value",0.662 (active)
same,normalized growth,"locus YDR318W, strain mcm21, stronger effect = lower value",0.565 (active)
same,normalized growth,"locus YDR334W, strain swr1, stronger effect = lower value",0.93
same,normalized growth,"locus YDR335W, strain msn5, stronger effect = lower value",0.782 (active)
same,normalized growth,"locus YDR388W, stronger effect = lower value",0.481 (active)
same,normalized growth,"locus YDR392W, strain spt3, stronger effect = lower value",0.825
same,normalized growth,"locus YDR502C, strain sam2, stronger effect = lower value",0.513 (active)
same,normalized growth,"locus YEL003W, strain gim4, stronger effect = lower value",0.679 (active)
same,normalized growth,"locus YEL037C, strain rad23, stronger effect = lower value",0.57 (active)
same,normalized growth,"locus YEL061C, strain CIN8 (second series), stronger effect = lower value",0.885 (active)
same,normalized growth,"locus YEL061C, strain CIN8, stronger effect = lower value",0.793 (active)
same,normalized growth,"locus YER015W, strain faa2, stronger effect = lower value",0.693 (active)
same,normalized growth,"locus YER016W, strain bim1, stronger effect = lower value",0.69 (active)
same,normalized growth,"locus YER110C, stronger effect = lower value",0.977
same,normalized growth,"locus YER111C, strain swi4, stronger effect = lower value",0.886 (active)
same,normalized growth,"locus YER155C, strain BEM2 (second series), stronger effect = lower value",0.913
same,normalized growth,"locus YER155C, strain BEM2, stronger effect = lower value",1.01
same,normalized growth,"locus YER167W, strain BCK2, stronger effect = lower value",0.614 (active)
same,normalized growth,"locus YFR010W, strain ubp6, stronger effect = lower value",0.615 (active)
same,normalized growth,"locus YGL078C, strain dbp3, stronger effect = lower value",0.681 (active)
same,normalized growth,"locus YGL086W, strain mad1, stronger effect = lower value",0.595 (active)
same,normalized growth,"locus YGL167C, strain pmr1, stronger effect = lower value",1.01
same,normalized growth,"locus YGL173C, strain kem1, stronger effect = lower value",0.567 (active)
same,normalized growth,"locus YGL227W, strain vid30, stronger effect = lower value",0.885 (active)
same,normalized growth,"locus YGL240W, strain doc1, stronger effect = lower value",0.914
same,normalized growth,"locus YGL248W, strain PDE1, stronger effect = lower value",0.671 (active)
same,normalized growth,"locus YGL253W, strain hxk2, stronger effect = lower value",0.535 (active)
same,normalized growth,"locus YGR078C, strain PAC10, stronger effect = lower value",0.735 (active)
same,normalized growth,"locus YGR135W, strain pre9, stronger effect = lower value",0.709 (active)
same,normalized growth,"locus YGR229C, strain SMI1, stronger effect = lower value",0.694 (active)
same,normalized growth,"locus YGR252W, strain gcn5, stronger effect = lower value",0.544 (active)
same,normalized growth,"locus YHR013C, strain ard1, stronger effect = lower value",0.557 (active)
same,normalized growth,"locus YHR027C, strain rpn1, stronger effect = lower value",0.73 (active)
same,normalized growth,"locus YHR030C, strain SLT2, stronger effect = lower value",0.796 (active) and 0.77 (active)
same,normalized growth,"locus YHR079C, strain IRE1 (second series), stronger effect = lower value",0.535 (active)
same,normalized growth,"locus YHR079C, strain IRE1, stronger effect = lower value",0.763 (active)
same,normalized growth,"locus YHR094C, strain hxt1, stronger effect = lower value",0.801 (active)
same,normalized growth,"locus YHR129C, strain ARP1, stronger effect = lower value",0.808 (active)
same,normalized growth,"locus YHR142W, strain chs7, stronger effect = lower value",0.706 (active)
same,normalized growth,"locus YHR200W, strain rpn10, stronger effect = lower value",0.674 (active)
same,normalized growth,"locus YIL066C, strain RNR3, stronger effect = lower value",0.737 (active)
same,normalized growth,"locus YIL073C, strain SPO22, stronger effect = lower value",0.681
same,normalized growth,"locus YIL125W, strain kgd1, stronger effect = lower value",0.803 (active)
same,normalized growth,"locus YIR030C, strain dcg1, stronger effect = lower value",0.59 (active)
same,normalized growth,"locus YJL092W, strain hpr5, stronger effect = lower value",0.659 (active)
same,normalized growth,"locus YJL095W, strain BCK1 (second series), stronger effect = lower value",0.684 (active)
same,normalized growth,"locus YJL095W, strain BCK1, stronger effect = lower value",0.563 (active) and 0.76 (active)
same,normalized growth,"locus YJL115W, strain asf1, stronger effect = lower value",0.861 (active)
same,normalized growth,"locus YJL129C, strain trk1, stronger effect = lower value",1.05
same,normalized growth,"locus YJL134W, strain LCB3, stronger effect = lower value",1.01
same,normalized growth,"locus YJL154C, strain vps35, stronger effect = lower value",0.993
same,normalized growth,"locus YJL164C, strain tpk1, stronger effect = lower value",0.462 (active)
same,normalized growth,"locus YJL166W, strain qcr8, stronger effect = lower value",0.549 (active)
same,normalized growth,"locus YJL168C, strain set2, stronger effect = lower value",0.972
same,normalized growth,"locus YJL187C, strain SWE1 (second series), stronger effect = lower value",0.524 (active)
same,normalized growth,"locus YJR043C, strain POL32, stronger effect = lower value",0.717 (active)
same,normalized growth,"locus YJR066W, strain TOR1, stronger effect = lower value",0.744 (active)
